High-throughput results (PubChem)
Rows were chosen to be rich in hits. Some 11% of all compounds tested hit in one or more screens of this group.
BAZ2B inh: BAZ2B (human) inhibition; Potency, µM (titrated, usually from 114 µM), for inactives: at the highest dose activity change, negative = inhibition, actives largely listed as inhibitors; Q9UIF8; 4.4% of 360,000 active; AlphaScreen BAZ2B-H3K14Ac peptide displacement; AID 504333; further: on the % scale 0 is the no-effect control and ±100 the full control effect; nearly all actives have a fitted effect of over 60% in size
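AlphaScreen displacement of biotin-H3(5-23)K14Ac peptide (50 nM final) from BAZ2B (50 nM final) in PBS pH 7.4, 0.01% Tween-20; complex preformed 30 min RT, then compounds (top 110 uM) 30 min RT, beads 20 min dark.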
JMJD2A Tudor: inhibitors of human JMJD2A Tudor domain | O75164 | AlphaScreen JMJD2A-Tudor / H3K4me3 peptide binding | Potency, µM (titrated, usually from 114 µM), without a hit: top-dose activity change, negative = inhibition, usual class: inhibitors | 4.4% of 390,000 active | AID 504339; further: on the % scale 0 is the no-effect control and ±100 the full control effect; nearly all actives have a fitted effect of over 50% in size
PLK1 PBD inh: blocks phosphopeptide binding to human PLK1 polo-box domain. P53350. Potency, µM, inactives show max response, negative = inhibition, most hits filed as inhibitors. 2.8% of 360,000 active. Plk1 PBD binding of FITC phosphopeptide, fluorescence polarization; further: series mostly up to about 57 µM; on the % scale 0 is the no-effect control and ±100 the full control effect; nearly all actives have a fitted effect of over 65% in size
HP1b chromo inh: HP1-beta chromodomain-methylated histone interaction inhibition | AlphaScreen HP1-beta / biotin-H3K9me3 peptide binding | Potency, µM (highest dose often 114 µM), without a hit: top-dose activity change, negative = inhibition, usual class: inhibitors | 0.56% of 390,000 active | AID 540317; further: nearly all actives have a fitted effect of over 70% in size
Target sequence (P83916 whole entry, looked up): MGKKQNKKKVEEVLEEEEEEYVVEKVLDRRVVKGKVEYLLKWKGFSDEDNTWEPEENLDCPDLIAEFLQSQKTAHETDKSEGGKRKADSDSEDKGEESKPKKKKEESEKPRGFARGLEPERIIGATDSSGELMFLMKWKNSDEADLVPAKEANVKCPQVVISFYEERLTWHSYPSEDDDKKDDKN
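AlphaScreen: HP1-beta (50 nM) preformed 30 min with biotin-H3(1-18)K9me3 peptide (50 nM) in PBS pH 7.4, 0.01% Tween-20. Compound added for 30 min at RT, then streptavidin donor/nickel chelate acceptor beads (10 ug/mL) for 30 min.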
VDR inh: inhibitors of human vitamin D receptor | VDR-SRC2-3 peptide fluorescence polarization, 2 h | Potency, µM, for inactives: max response, negative = inhibition, hits mostly inhibitors | 0.93% of 400,000 active; further: on the % scale 0 is the no-effect control and ±100 the full control effect
Target sequence (P11473 whole entry, looked up): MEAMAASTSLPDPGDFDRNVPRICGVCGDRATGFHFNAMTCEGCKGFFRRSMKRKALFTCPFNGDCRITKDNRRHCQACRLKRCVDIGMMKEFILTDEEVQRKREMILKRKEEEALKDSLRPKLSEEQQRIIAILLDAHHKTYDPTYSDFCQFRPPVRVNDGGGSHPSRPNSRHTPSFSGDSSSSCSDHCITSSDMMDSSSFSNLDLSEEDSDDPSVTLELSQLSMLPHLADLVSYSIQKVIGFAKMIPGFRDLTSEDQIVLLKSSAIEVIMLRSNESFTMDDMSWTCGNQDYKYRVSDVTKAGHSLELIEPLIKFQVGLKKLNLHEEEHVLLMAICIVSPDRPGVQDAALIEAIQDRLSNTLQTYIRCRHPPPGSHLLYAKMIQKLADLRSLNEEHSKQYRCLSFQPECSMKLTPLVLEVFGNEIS
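Measured by FP: displacement of SRC2-3 coactivator peptide from VDR by library compounds, following a two-hour ambient incubation.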
G9a inh: G9a (human) methyltransferase inhibition | Potency, µM (highest dose often 102 µM), inactives show top-dose activity, negative = inhibition, hits mostly inhibitors | Q96KQ7 | G9a H3K9 monomethylation, AlphaScreen, 2 h | 8.8% of 350,000 active | AID 504332; further: on the % scale 0 is the no-effect control and ±100 the full control effect; nearly all actives have a fitted effect of over 75% in size
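Using a bead-based AlphaScreen, monomethylated H3K9 product from 2 h room-temperature reactions (G9a 20 nM, peptide 500 nM, SAM 20 uM) was detected with 0.5 ug/mL rabbit anti-H3K9me1 antibody.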
The depositor's hits bear a star; ? = inconclusive; . = no result given; [ ] = another dose, or the depositor's remark. The call rests on the fitted dose curve; in most records, active means well fitted curve in the direction sought with a large enough effect; inconclusive means small, poorly fitted or top-dose-only effect, or another doubt; inactive means no such curve, though single readings can be large; an effect the other way counts as inactive or inconclusive. Potency means the concentration at half of the fitted maximal effect.

SMILES	BAZ2B inh	JMJD2A Tudor	PLK1 PBD inh	HP1b chromo inh	VDR inh	G9a inh
O=S(=O)(NCCc1cn2ccccc2n1)c1ccc2c(c1)CCCC2	-34.9%	-17.7%	-13.5%	31.1%	-15.3%	50.1µM*
Cc1ccc(NC(=O)CNc2cc(S(=O)(=O)N3CCOCC3)ccc2NCC2CCCO2)cc1F (stereo not drawn)	?	?	-16.9%	-18.5%	9.8%	44.7µM*
O=C(C1=C(O)C(=O)N(c2ncccn2)C1c1ccc(Cl)c(Cl)c1)c1ccco1 (stereo not drawn)	79.4µM*	7.08µM*	-23.6%	?	?	39.8µM*
CC1=C(C)/C(=N\OC(=O)/C=C/c2ccccc2)C=CC1=O	-5.6%	17.8µM*	2.99µM*	?	?	1.5%
O=c1cc(-c2ccccc2)oc2ccccc12	-4.9%	-12.2%	-3.5%	24.9%	2.7%	-0.9%[12.7 µM]
O=C(N/N=C/c1cn(Cc2ccccc2)c2ccccc12)c1cc(O)cc(O)c1	50.1µM*	?	-4.2%	-18.0%	-1.3%	79.4µM*
C/C=C\C=C/C(=O)Nc1cccc(C2=NOC3(C2)C[C@H](C(N)=O)N(C(=O)Cc2ccc([N+](=O)[O-])cc2)C3)c1 (stereo partly drawn)	-22.0%	79.4µM*	-25.1%	?	?	?
Cc1ccc(OC2CCN(C(=O)[C@H]3O[C@@H](n4ccc(=O)[nH]c4=O)[C@H](O)[C@@H]3O)CC2)cc1	.	.	-3.4%	.	.	.
S=C(NCc1ccccc1)N1CCn2cccc2C1c1ccncc1 (stereo not drawn)	?	-24.6%	16.8µM*	42.2%	-14.3%	?
CC1(C)CC(=O)C2=C(C1)Nc1ccccc1[S@]2=O	-1.2%	-5.6%	0.6%	28.1%	15.4%	18.8%
Cc1ccc(S(=O)(=O)N2CCc3ccccc3C2CC(=O)O)cc1 (stereo not drawn)	-16.4%	1.3%	-1.8%	40.3%	-0.6%	79.4µM*
COc1ccc(N2C(=O)c3ccc(C(=O)OC(C)C)cc3C2=O)cc1	4.5%	?	2.67µM*	?	-20.4%	-1.1%[59 µM]
CCCCn1nnnc1C1(C)CCC(=O)N1Cc1cc(OC)ccc1OC (stereo not drawn)	.	.	-4.9%	.	.	.
Fc1cccc(CSc2ccc(-c3ccc4c(c3)OCO4)nn2)c1	2.2%	-4.7%	-0.7%	33.4%	-11.3%	-9.6%
CN(CC(O)COCc1ccccc1F)C1CCCCC1 (stereo not drawn)	-1.3%	-10.1%	-3.2%	30.0%	0.2%	10.8%[12.7 µM]
Cc1cnc(C(=O)OCC(=O)Nc2oc(-c3ccccc3)c(-c3ccccc3)c2C#N)cn1	-56.8%	56.2µM*	?	-11.3%	14.1%	50.1µM*
COCCCN(C(=S)Nc1c(C)cc(C)cc1C)C(C)c1ccccn1 (stereo not drawn)	-25.4%	-7.0%	23.8µM*	6.0%	6.4%	39.8µM*
O=C(Nc1c(-c2ccccc2)[nH][nH]c1=O)c1cccs1	.	.	-27.9%	.	.	.
COc1cc2cc(CNc3ccccc3)c(=O)n(CC(=O)Nc3cccc(Cl)c3C)c2cc1OC	-12.9%	1.0%	.	15.0%	4.6%	?
CSCCC(NC(=O)c1ccc(Cl)cc1)C(=O)O (stereo not drawn)	8.2%	-5.8%	7.5%	43.8%	3.9%	-41.4%
Cc1ccc(C(=O)NCc2ccco2)cc1Br	-29.4%	-27.0%	-10.7%	28.8%	-18.7%	?
CC(=O)Cc1cc(O)c2ccccc2c1OC(=O)c1ccccc1	-34.9%	-22.2%	-12.3%	6.2%	7.2%	-48.9%
COc1ccc(C(=O)O)cc1S(=O)(=O)NCc1ccccn1	70.8µM*	?	-0.6%	12.8%	-12.5%	5.5%
Cn1nccc1C(=O)Nc1ccc2c(c1)OCCO2	0.0%	-12.4%	?	4.2%	-6.4%	1.8%
O=C1CC(=O)N(Cc2cccs2)C(=O)N1	-2.9%	-20.1%	-19.6%	31.9%	?	-43.8%[12.7 µM]
SMILES	BAZ2B inh	JMJD2A Tudor	PLK1 PBD inh	HP1b chromo inh	VDR inh	G9a inh
O=C(O)c1cc(-c2ccco2)nc2cc3ccccc3cc12	56.2µM*	?	?	2.8%	?	11.2µM*
Cc1ccc(Cl)cc1NC(=O)CSc1nc(C)c(C)c(C)c1C#N	-3.4%	0.4%	.	29.9%	4.4%	-3.9%[59 µM]
COc1ccc(Cc2nnc(NC(=O)c3cccc([N+](=O)[O-])c3)s2)cc1	9.6%	-7.0%	-7.3%	4.5%	4.4%	-23.5%
N/C(=N\OC(=O)c1cc(Br)ccc1Cl)c1ccccn1	2.5%	12.7%	0.9%	51.2%	0.0%	56.2µM*
OC(CNCc1ccccc1)COCc1ccc(Cl)cc1 (stereo not drawn)	50.1µM*	-16.9%[57.1 µM]	-8.4%	35.3%	-4.3%	10µM*
COc1cccc(NC(=O)COC(=O)c2ccc(S(=O)(=O)NCc3ccco3)cc2)c1	?	35.5µM*	-20.7%	-27.9%	-8.8%	-3.5%[12.7 µM]
O=C(NCc1cccc2ccsc12)c1cccs1	-3.7%	-0.7%	1.9%	78.8%	4.5%	15.5%[2.33 µM]
COc1ccc(-c2cn3nc(N4CCCC(C(=O)NCc5ccccc5OC)C4)sc3n2)cc1 (stereo not drawn)	-7.6%	-16.8%	.	6.2%	6.4%	-37.1%[59 µM]
COCCN(C(=O)COC(=O)c1ccc(C)s1)c1c(N)n(Cc2ccccc2)c(=O)[nH]c1=O	13.0%	-5.4%	-4.2%	21.7%	-6.2%	-3.3%
O=C1c2ccccc2C(O)(c2ccccc2)N1c1ccncc1 (stereo not drawn)	-12.5%	-5.1%	?	14.1%	-5.7%	10.8%[12.7 µM]
CN(C)C(=O)[C@H]1C[C@H]1[C@@H](O)[C@H](CO)NC(=O)[C@H](COCc1ccccc1)NC(=O)OC(C)(C)C	11.2%[57.1 µM]	0.0%	-2.8%	54.6%	-0.4%	-2.4%
Clc1ccccc1C1CC(c2ccccc2)=Nc2ccccc2N1 (stereo not drawn)	?	-3.9%	4.8%	19.1%	16.9%	.
O=C(O)c1ccc(/C=C2\SC(=S)N(Nc3ccccc3)C2=O)cc1	?	-23.2%	21.2µM*	-5.1%	?	50.1µM*
CC(C)(C)OC(=O)N1CCC(c2c(C(=O)NCCN3CCc4ccccc4C3)cnn2-c2ccc(F)cc2F)CC1	-16.5%[57.1 µM]	-31.7%	.	8.0%	11.6%	?
CCCNC(=S)NCCN1CCCCC1	?	39.8µM*	-20.5%	-26.9%	1.6%	8.91µM*
COc1ccc(S(=O)(=O)N(CC(=O)N2CCCCCC2)c2ccccc2OC)cc1	-1.3%	2.1%	-5.5%	24.6%	5.0%	8.0%
COc1ccc(N2CCN(C(=O)COC(=O)CCOc3cc(C)ccc3C)CC2)cc1	-26.3%	-9.6%	-3.7%	-35.6%	-15.5%	10µM*
O=C1NC(c2cccs2)Nc2ccccc21 (stereo not drawn)	0.1%	?	2.67µM*	-8.7%	-18.5%	?
Cc1ccc2c(c1)c1c3n2CCNC3CCC1 (stereo not drawn)	?	?	3.5%	-7.6%	-2.2%	-17.3%[59 µM]
Cc1sc(NC(=O)c2ccco2)c(C(=O)c2ccc(Cl)cc2)c1C	?	?	?	?	-21.9%	22.4µM*
COc1cccc(-c2nnc(NC(=O)C(C)C)o2)c1	79.4µM*	?	-15.1%	40.1%	7.5%	8.91µM*
CC1=CCC(C(C)(C)O)CC1 (stereo not drawn)	.	.	.	.	9.4%	23.9%[59 µM]
COc1ccc(-n2c(C)cc(-c3cn4cccc(C)c4n3)c2C)cc1	39.8µM*	?	-5.3%	-11.2%	-7.7%	?
CC(C)(C)c1ccc(C(=O)NCCC(=O)NCc2cccs2)cc1	1.3%	?	26.7µM*	8.0%	-21.5%	9.2%
CC(C)(C)NC(=O)NC(=O)CSc1ccc(S(=O)(=O)N2CCOCC2)cn1	16.1%	79.4µM*	?	-12.6%	-18.8%	5.62µM*
CC(=O)c1cccc(NC(=O)c2cc(=O)[nH]c3ccccc23)c1	-17.1%	-3.8%	18.9µM*	53.0%	3.7%	44.7µM*
Cc1ccc(CN2CCN(/N=C/c3ccc(C)s3)CC2)cc1	39.8µM*	?	8.8%	?	1.8%	-18.3%[59 µM]
